Several values for one entry are separate records, joined by “and”; a condition that tells them apart may be missing. Equal values may be shown once. Records with an inconclusive call do not appear. The source holds several records for some structures; these can differ, active in one and inactive in another. Activity calls are given as the source filed them. Unless noted, the call rests on the fitted dose curve; in most records, active means well fitted curve in the direction sought with a large enough effect; inconclusive means small, poorly fitted or top-dose-only effect, or another doubt; inactive means no such curve, though single readings can be large; an effect the other way counts as inactive or inconclusive.

This is an account of results in PubChem BioAssay (NCATS).

Assay [1] can be described thus: qHTS for Inhibitors of Plasmodium falciparum (DD2) proliferation (AID 504314).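 Further: parasite DNA measured by SYBR Green fluorescence after red cell lysis; plate controls were DMSO vehicle for no effect and artemisinin wells for full effect.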 In short, it runs like this:
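Erythrocytes infected with P. falciparum Dd2 (0.3% parasitemia, 2.5% hematocrit) exposed to compound 72 h at 37C, 5% CO2. Parasite DNA quantified by SYBR Green fluorescence after saponin/Triton lysis overnight; normalized to 0.29 uM artemisinin and DMSO.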
(qHTS replaces the single test concentration by a dilution series.)

The nature of assay [2]: qHTS for Inhibitors of Plasmodium falciparum (GB4) proliferation (AID 504315).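 Further: 0% = DMSO vehicle and -100% = 0.29 µM artemisinin control; nearly all actives have a fitted effect of over 50% in size.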 The method, boiled down: (§1)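 Erythrocytes infected with P. falciparum line (0.3% parasitemia, 2.5% hematocrit final) incubated with compounds 72 h at 37 °C, 5% CO2; SYBR Green lysis buffer added, fluorescence read next day. Normalized to 0.29 uM artemisinin and DMSO.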
The nature of assay [3]: qHTS for Inhibitors of Plasmodium falciparum (7G8) proliferation (AID 504316). Further: nearly all actives have a fitted effect of over 65% in size. Further: potency means the concentration at half of the fitted maximal effect.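 On activity change, negative = inhibition: series mostly up to about 6.7 µM; 0% = DMSO vehicle and -100% = 0.29 µM artemisinin full kill.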 The method, boiled down:
as §1

The nature of assay [4]: qHTS for Inhibitors of Plasmodium falciparum (CP250) proliferation (AID 504320).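 Further: plate controls were DMSO vehicle for no effect and 0.29 µM artemisinin control for full effect.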 The method, boiled down: as §1
Assay [5] concerns the target Atrial natriuretic peptide receptor 1 (Homo sapiens) (UniProt P16066). As to the kind of experiment: Natriuretic polypeptide receptor (hNpr1) antagonism - Pilot CMLD screen (AID 1347052; calls by dose curve;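 further: cGMP level read as GloSensor luciferase luminescence after agonist stimulation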; further: potency means the concentration at half of the fitted maximal effect;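 on activity change, negative = inhibition: HEK293 cells with hNpr1 stimulated by hNppA peptide at 0.1 nM; series mostly up to about 9.2 µM; on the % scale 0 is the no-effect control and ±100 the full control effect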).
Assay [6] addresses Cytochrome P450 3A4 (Homo sapiens) (UniProt P08684). Description: qHTS Assay for Inhibitors and Substrates of Cytochrome P450 3A4 (AID 884). Further: series mostly up to about 57 µM; on the % scale 0 is the no-effect control and ±100 the full control effect; nearly all actives have a fitted effect of over 50% in size. The method, boiled down:
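20 nM human CYP3A4 with 25 uM Luciferin-PPXE (at KM) in 200 mM KPO4, preincubated 10 min with compound; NADPH regeneration started a 60 min RT reaction. Luciferin detected by luminescence, normalized to 57 uM ketoconazole as full inhibition.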

The target in assay [7] is Cytochrome P450 2D6 (Homo sapiens) (UniProt P10635). As to the kind of experiment: qHTS Assay for Inhibitors and Substrates of Cytochrome P450 2D6 (AID 891). Further: nearly all actives have a fitted effect of over 60% in size. Further: potency means the concentration at half of the fitted maximal effect.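 On activity change, negative = inhibition: luciferin methyl ether substrate demethylated by CYP2D6 with NADPH regeneration; on the % scale 0 is the no-effect control and ±100 the full control effect.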 The method, boiled down:
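Human CYP2D6 (5 nM) with 30 uM Luciferin-ME EGE (at Km) in 100 mM KPO4, compound preincubated 10 min, then NADPH regeneration system for 60 min at room temperature. Luciferin read by luminescence; normalized to 1.43 uM quinidine.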

In assay [8] the target is Cytochrome P450 2C19 (Homo sapiens) (UniProt P33261). As to the kind of experiment: qHTS Assay for Inhibitors and Substrates of Cytochrome P450 2C19 (AID 899). Further: nearly all actives have a fitted effect of over 60% in size. Further: potency means the concentration at half of the fitted maximal effect. On activity, negative = inhibition: on the % scale 0 is the no-effect control and ±100 the full control effect. In short, it runs like this:
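Luminescence readout of luciferin formed from 10uM Luciferin-H EGE (KM level) by 5 nM CYP2C19 in 50mM KPO4. 60 min NADPH-driven reaction at 37C after 10 min compound preincubation; data scaled to 57uM ketoconazole inhibition.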

A short description of assay [9]: qHTS for Inhibitors of Plasmodium falciparum (HB3) proliferation (AID 504318).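 Further: 0% = DMSO vehicle and -100% = artemisinin control; nearly all actives have a fitted effect of over 60% in size.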 The method, boiled down:
as §1

Assay [10] concerns the target Cytochrome P450 2C9 (Homo sapiens) (UniProt P11712). Description: qHTS Assay for Inhibitors and Substrates of Cytochrome P450 2C9 (AID 883). Further: on the % scale 0 is the no-effect control and ±100 the full control effect; nearly all actives have a fitted effect of over 60% in size. In short, it runs like this:
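Luminescent read-out of deoxyluciferin hydroxylation, normalized to 57uM sulphaphenazole (AC100). Reaction: 10nM enzyme, 100uM Luciferin-H (equal to KM), 25mM KPO4, 10 min compound preincubation, then 60 min with NADPH regeneration, both at 37C.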

A short description of assay [11]: qHTS Assay for Identification of Small Molecule Agonists for Hypoxia Response Element Signaling Pathway (AID 914; active means well fitted activation curve with a large enough effect in the signal ratio, with a control signal flat, not every such curve was filed as active; the % refers to the signal ratio; further: % of control where 0% means no effect). Conditions: ME-180 (cervical carcinoma) HRE-bla reporter, beta-lactamase ratio, CoCl2, 17 h; stronger effect = higher value. The method, boiled down:
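HRE-bla ME-180 cells with beta-lactamase reporter under hypoxia response element, compounds with EC50 CoCl2 for 17 hours at 37 C. CCF4 substrate, 460nm/530nm emission ratio gave %Activity; AC50 from titration series.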

Assay [12] concerns the target Cytochrome P450 3A4 (Homo sapiens) (UniProt P08684). As to the kind of experiment: qHTS Assay for Activators of Cytochrome P450 3A4 (AID 885). Further: nearly all actives have a fitted effect of over 65% in size. The method, boiled down: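 Human CYP3A4 (20 nM) with Luciferin-PPXE at 25 uM (its KM) in 200 mM KPO4; 10 min compound preincubation, then NADPH regeneration and 60 min reaction at RT. Luciferin read by luminescence; normalized to 57 uM ketoconazole full inhibition.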

Cytochrome P450 3A4 (Homo sapiens), sequence (P08684 whole entry, looked up): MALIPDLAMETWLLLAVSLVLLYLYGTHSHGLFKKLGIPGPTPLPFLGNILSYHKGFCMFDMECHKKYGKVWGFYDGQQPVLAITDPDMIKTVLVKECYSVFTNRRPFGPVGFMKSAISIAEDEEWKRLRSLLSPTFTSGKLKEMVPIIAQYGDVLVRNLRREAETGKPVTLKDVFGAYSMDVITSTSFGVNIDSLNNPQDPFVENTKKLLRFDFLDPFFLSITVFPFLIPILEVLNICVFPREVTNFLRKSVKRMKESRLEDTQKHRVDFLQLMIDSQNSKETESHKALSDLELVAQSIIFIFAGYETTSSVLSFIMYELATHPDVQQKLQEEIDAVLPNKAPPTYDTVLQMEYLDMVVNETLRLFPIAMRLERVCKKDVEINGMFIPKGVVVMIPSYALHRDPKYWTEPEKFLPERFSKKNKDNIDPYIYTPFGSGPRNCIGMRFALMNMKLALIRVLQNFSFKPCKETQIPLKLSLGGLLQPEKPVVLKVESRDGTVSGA
Cytochrome P450 2C9 (Homo sapiens), sequence (P11712 whole entry, looked up): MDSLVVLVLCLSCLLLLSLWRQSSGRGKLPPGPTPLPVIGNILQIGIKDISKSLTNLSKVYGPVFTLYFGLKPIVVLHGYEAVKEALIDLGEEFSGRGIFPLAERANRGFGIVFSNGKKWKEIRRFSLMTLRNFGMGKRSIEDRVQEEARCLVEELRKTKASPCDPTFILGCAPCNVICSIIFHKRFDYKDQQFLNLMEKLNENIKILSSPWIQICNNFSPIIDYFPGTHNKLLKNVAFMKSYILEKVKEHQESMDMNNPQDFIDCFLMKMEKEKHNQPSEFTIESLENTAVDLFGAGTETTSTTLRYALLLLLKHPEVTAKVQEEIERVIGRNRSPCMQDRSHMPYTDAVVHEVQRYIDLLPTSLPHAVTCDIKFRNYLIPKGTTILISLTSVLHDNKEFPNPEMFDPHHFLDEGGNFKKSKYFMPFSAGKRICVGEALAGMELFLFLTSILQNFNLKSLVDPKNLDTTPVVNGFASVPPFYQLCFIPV
Cytochrome P450 2D6 (Homo sapiens), sequence (P10635 whole entry, looked up): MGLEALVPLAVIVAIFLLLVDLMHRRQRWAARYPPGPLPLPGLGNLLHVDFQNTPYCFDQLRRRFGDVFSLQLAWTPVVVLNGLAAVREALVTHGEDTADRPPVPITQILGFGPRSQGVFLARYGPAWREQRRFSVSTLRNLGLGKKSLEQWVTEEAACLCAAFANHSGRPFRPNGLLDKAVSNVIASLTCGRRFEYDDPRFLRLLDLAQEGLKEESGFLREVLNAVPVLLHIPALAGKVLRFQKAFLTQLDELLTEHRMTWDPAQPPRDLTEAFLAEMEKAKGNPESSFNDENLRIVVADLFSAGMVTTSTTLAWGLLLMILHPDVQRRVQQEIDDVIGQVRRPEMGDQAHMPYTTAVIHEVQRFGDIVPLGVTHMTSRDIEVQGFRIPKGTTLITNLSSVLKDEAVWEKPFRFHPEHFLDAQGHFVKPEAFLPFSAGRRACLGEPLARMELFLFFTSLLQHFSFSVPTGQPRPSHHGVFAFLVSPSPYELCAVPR
Atrial natriuretic peptide receptor 1 (Homo sapiens), sequence (P16066 whole entry, looked up): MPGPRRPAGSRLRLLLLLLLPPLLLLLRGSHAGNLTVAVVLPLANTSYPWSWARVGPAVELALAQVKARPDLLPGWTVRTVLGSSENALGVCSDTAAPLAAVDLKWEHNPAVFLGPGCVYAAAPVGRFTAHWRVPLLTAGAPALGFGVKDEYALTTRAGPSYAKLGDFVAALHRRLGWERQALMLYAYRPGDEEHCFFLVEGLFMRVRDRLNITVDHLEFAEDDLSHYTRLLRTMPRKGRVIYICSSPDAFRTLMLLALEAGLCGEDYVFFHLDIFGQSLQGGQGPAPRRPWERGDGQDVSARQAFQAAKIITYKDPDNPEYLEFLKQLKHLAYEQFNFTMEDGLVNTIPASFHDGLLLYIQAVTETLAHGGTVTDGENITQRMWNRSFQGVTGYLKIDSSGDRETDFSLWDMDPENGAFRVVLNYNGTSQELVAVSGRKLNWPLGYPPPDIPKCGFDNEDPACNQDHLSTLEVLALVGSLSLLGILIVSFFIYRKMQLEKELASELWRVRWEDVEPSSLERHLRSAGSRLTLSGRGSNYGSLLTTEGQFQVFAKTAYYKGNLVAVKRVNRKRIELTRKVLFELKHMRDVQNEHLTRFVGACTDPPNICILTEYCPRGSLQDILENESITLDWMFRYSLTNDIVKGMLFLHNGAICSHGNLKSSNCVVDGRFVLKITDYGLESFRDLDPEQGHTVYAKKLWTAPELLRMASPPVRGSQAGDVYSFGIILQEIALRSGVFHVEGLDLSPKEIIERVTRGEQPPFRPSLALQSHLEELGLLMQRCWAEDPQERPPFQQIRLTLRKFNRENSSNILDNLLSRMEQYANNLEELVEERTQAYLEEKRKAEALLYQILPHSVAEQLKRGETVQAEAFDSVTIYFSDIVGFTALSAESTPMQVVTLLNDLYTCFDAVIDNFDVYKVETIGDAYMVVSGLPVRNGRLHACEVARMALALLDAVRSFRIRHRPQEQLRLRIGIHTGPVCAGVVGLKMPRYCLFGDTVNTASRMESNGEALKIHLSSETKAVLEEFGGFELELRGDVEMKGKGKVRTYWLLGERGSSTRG
Cytochrome P450 2C19 (Homo sapiens), sequence (P33261 whole entry, looked up): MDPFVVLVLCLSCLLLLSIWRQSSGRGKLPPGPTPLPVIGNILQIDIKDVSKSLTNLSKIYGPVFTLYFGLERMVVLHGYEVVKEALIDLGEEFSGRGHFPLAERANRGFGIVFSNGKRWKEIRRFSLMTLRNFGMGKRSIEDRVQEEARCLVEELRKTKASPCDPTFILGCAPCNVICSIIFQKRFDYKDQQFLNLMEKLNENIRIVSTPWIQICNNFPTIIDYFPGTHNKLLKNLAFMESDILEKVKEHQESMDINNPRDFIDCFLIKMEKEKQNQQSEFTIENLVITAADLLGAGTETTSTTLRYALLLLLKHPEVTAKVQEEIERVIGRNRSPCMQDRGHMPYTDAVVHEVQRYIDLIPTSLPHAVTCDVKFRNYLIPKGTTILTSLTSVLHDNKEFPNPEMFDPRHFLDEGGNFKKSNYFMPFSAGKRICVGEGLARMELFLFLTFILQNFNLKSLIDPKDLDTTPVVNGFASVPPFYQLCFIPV

For `COC(=O)C1=C[C@]2(c3ccccc3C[C@H](OC)[C@@H]2C)[C@H]2C=C[C@H]1C2`, the Potency entry in assay [1], in [2], in assay [3], in assay [4] and in [5] was “inactive” each time.

Take `COC(=O)[C@@H]1[C@@H](c2cccc(C(F)(F)F)c2)NC(=O)N(Cc2ccccc2)[C@@H]1C`: the Potency entry in assay [1], in [2], in assay [3], in [4] and in [5] was “inactive” throughout.

As to `COC(=O)CC=C[C@@H](C)[C@H](NC(=O)OCC(Cl)(Cl)Cl)c1cccc(OC)c1`, the Potency entry in assay [1], in assay [2], in [3], in assay [4] and in assay [5] was “inactive” in each case.

`COc1ccc(CN2C=C3C(=O)C(C)(OC(=O)C4CCCC4)C(=O)C=C3C=C2c2ccsc2)cc1` (stereo not drawn): the activity, negative = inhibition in assay [1] was -5.43% [at 1.12 µM] (inactive). Besides, the Potency entry in [2], in assay [3], in assay [4] and in assay [5] was “inactive” each time.

Consider `CCOC(=O)CCN1C(=O)[C@@H]2[C@H]3[C@H](O)[C@H](O)CC(=NOCC(C)C)[C@@H]3CC[C@H]2C1=O`, for which the Potency entry in assay [1], in [2], in [3], in assay [4] and in assay [5] was “inactive” throughout.

For `C#CC[C@@]1(C(=O)OC)C=C[C@@H](C)[C@H](c2ccccc2Br)N1C(=O)C(F)(F)F`, the Potency entry in assay [1], in [2], in [3], in assay [4] and in assay [5] was “inactive” in each case.

As for `COC(=O)C12CC3(CCC4C5C(C(OCc6ccccc6)C41)C52)OCCO3` (stereo not drawn), the results for the activity change, negative = inhibition in assay [6] and in assay [7] were -29.8% [at 11.4 µM] (inactive) and 0.322% [at 11.4 µM] (inactive), respectively. In addition, the Potency in [8] was 1580 nM (active). Further, the Potency result in assay [1], in assay [2], in assay [3], in [9] and in assay [5] was “inactive” each time.

For the compound `COC(=O)CC=C[C@@H](C)[C@H](OC)c1c(Br)ccc2c1OCO2`, the Potency entry in assay [1], in assay [2], in assay [3], in [4] and in assay [5] was “inactive” throughout.

Take `Cc1c(O)ccc2c1OCO2`: the results for the activity change, negative = inhibition in assay [10], in [6] and in assay [7] were -0.37% [at 11.4 µM] (inactive), -25.6% [at 11.4 µM] (inactive) and -1.17% [at 11.4 µM] (inactive), respectively. For the same compound, the activity, negative = inhibition in assay [8] is 39.4% [at 11.4 µM] (inactive). The Potency result in assay [1], in [2], in assay [3], in assay [9], in [4] and in [5] was “inactive” each time.

For `C=CCOC(=O)C(C(=O)CC)[C@@H](NC(=O)OC)c1ccc(F)cc1` (stereo partly drawn), the Potency result in [1], in [2], in [3], in assay [4] and in [5] was “inactive” each time.

As for `COc1ccc(-c2nc3c(c4c2C[C@H](c2ccccc2)OC4)CN(C(=O)c2cccnc2)CC3)c(C)c1`, the activity, negative = inhibition in assay [1] was 2.56% [at 1.12 µM] (inactive). Also, the Potency result in assay [2], in assay [4] and in assay [5] was “inactive” throughout. The Potency in assay [3] was 1.51 µM (active) and 1.69 µM (active).

In the case of `COc1cc2c(cc1OC)[C@@H]1O[C@](c3ccsc3)(C2)Oc2cc(-c3ccccc3)oc(=O)c21`, the Potency result in [1], in [2], in [4] and in assay [5] was “inactive” in each case. The Potency in assay [3] was 1.9 µM (active) and inactive.

Consider `C[C@@H]1CC[C@H]2C(=O)O[C@H](CN=[N+]=[N-])CN2[C@@H]1c1ccc(Br)cc1`, for which the Potency in [8] is 398 nM (active). Besides, the activation in assay [11] is 9.69% (inactive). Besides, the Potency result in assay [1], in assay [2], in assay [3], in assay [9], in assay [4] and in assay [5] was “inactive” each time.

Regarding `COc1ccc(C(=O)CC(=O)c2c(O)cc(OC)cc2OC)cc1`, the activity change, negative = inhibition in [10] is -6.49% [at 11.4 µM] (inactive). In addition, in [12], the activity change, positive = activation is -41.2% [at 11.4 µM] (inactive). In addition, the Potency is 1260 nM (active) in assay [7] and 398 nM (active) in assay [8]. In addition, the Potency result in assay [1], in [2], in [3], in assay [9], in [4] and in [5] was “inactive” each time.

In the case of `C=CCN1c2ccccc2[C@]23C[C@@H](C(=O)OC)N(C(=O)c4cccs4)C2=NC(C(=O)OC)=C(C(=O)OC)[C@H]13`, the Potency result in assay [1], in assay [2], in assay [3], in assay [4] and in assay [5] was “inactive” throughout.

Consider `Cc1c(O)c(=O)c2ccccc2n1C`, for which the activity change, negative = inhibition in assay [10] was 25.8% [at 11.4 µM] (inactive); in [6], 0.317% [at 11.4 µM] (inactive); in assay [7], 2.15% [at 11.4 µM] (inactive). Moreover, the activity, negative = inhibition in [8] was 73.4% [at 11.4 µM] (inactive). Further, the Potency entry in assay [1], in [2], in assay [3], in [9] and in [5] was “inactive” each time.

As for `CCCCC1=CC2=C(c3ccco3)C(=O)C(C)(OC(=O)c3ccc(OC)cc3)C(=O)C2=CN1CCc1ccccn1` (stereo not drawn), the Potency entry in [1], in assay [2], in assay [3], in [4] and in assay [5] was “inactive” throughout.

With `C[C@@H]1CC[C@H]2C(=O)NC[C@@H](O)CN2[C@@H]1c1ccc(Br)cc1`, the Potency in assay [8] is 2000 nM (active). The activation in assay [11] is -3.48% (inactive). In addition, the Potency result in assay [1], in [2], in [3], in [9], in assay [4] and in assay [5] was “inactive” each time.

`COC(=O)CC=C[C@@H](C)[C@@H](COc1ccccc1Br)OC`: the Potency entry in assay [1], in assay [2], in assay [3] and in assay [4] was “inactive” in each case. For the same compound, the Potency in [5] was 944 nM (active).

Consider `COC(=O)C1=C[C@@H]([C@@H](C)[C@H](OC)c2ccccc2Br)[C@@H]2OCCC[C@H]12`, for which the Potency entry in [1], in [2], in assay [3], in assay [4] and in [5] was “inactive” each time.

For `Cc1cc(O)cc(O)c1C(=O)OC1(C)C(=O)C=C2C=C(C=CC(=O)O)OC=C2C1=O` (stereo not drawn), the Potency entry in [1], in [2], in assay [3], in assay [4] and in assay [5] was “inactive” in each case.

As for `COC(=O)CCCC1=CC2=C(c3ccccc3)C(=O)C(C)(OC(=O)C3CCCC3)C(=O)C2=CN1Cc1ccc2c(c1)OCO2` (stereo not drawn), in [1], the activity, negative = inhibition was -1.06% [at 1.12 µM] (inactive). For the same compound, the Potency entry in assay [2], in [3], in [4] and in assay [5] was “inactive” in each case.

For the compound `CCN1C(=O)N(S(=O)(=O)c2ccc(C)cc2)C(c2ccccc2)C(C(=O)OC)=C1C` (stereo not drawn), the Potency entry in assay [1], in assay [2], in assay [3], in assay [4] and in [5] was “inactive” throughout.
